# The list is a sample of the results.
# aSyn UTR act: Activators via SNCA 5'UTR binding, MLPCN; 300,000 tested, 7.1% active; activity score, % (tested at 7.5 µM), hits read low; alpha-synuclein 5'UTR reporter, activators screen; in the data active = activity score below about -60%
# Active calls of the source: *.
SMILES,aSyn UTR act
Cc1cccnc1NC(=O)c1ccc(OCc2c(C)noc2C)cc1,-81*
O=C(COC(=O)/C=C/c1ccccc1Cl)NCCNC(=O)COC(=O)/C=C/c1ccccc1Cl,-63*
O=S(=O)(c1ccc(NC(=S)NCc2cccnc2)cc1)N1CCCCC1,86
COc1cccc(/C=N/Nc2ccc([N+](=O)[O-])cc2)c1O,-150*
CCCCCCOc1ccc(OCC(O)CN2C(=O)NC(C)(C)C2=O)cc1 (centres undefined),-128*
Fc1ccc(Cc2nnc(-c3cccs3)o2)cc1,-114*
CCN(CC)CCNc1nc2cc(OC)c(OC)cc2c2nc(-c3ccccc3)nn12,-73*
Cc1ccc(NC(=O)Nc2cc(S(C)(=O)=O)ccc2Cl)cc1,-77*
CC(=C\c1ccccc1)/C=C1/SC(=S)N(CCCC(=O)O)C1=O,67
COCCNC(=O)c1c[nH]c2ccc(S(=O)(=O)N3CCc4ccccc43)cc2c1=O,61
COc1ccc(C(=O)CNc2ccc3ccccc3c2)cc1,-70*
O=C1c2ccccc2CN1CCSC(=S)N1CCOCC1,-105*
Nc1ncccc1OCc1ccc(Br)cc1,-159*
O=C(Nc1nc2ccccc2s1)c1cc2c(s1)-c1ccccc1OC2,-177*
CCOC(=O)CSc1nc2cc(C)ccc2cc1C#N,-150*
Cc1cccc(OCCn2c(=O)oc3ccc(C)cc32)c1,-110*
CCOC(=O)c1ccc(-c2ccc3[nH]c4ccccc4c(=O)c3c2)cc1F,-81*
CS(=O)(=O)N(CC(=O)NCc1ccncc1)c1ccc(Cl)c(Cl)c1,-89*
CCOc1cc(/C=N/NC(N)=S)cc(Br)c1OCc1ccccc1C,-74*
O=C(Nc1ccc(Cl)c(Cl)c1)c1cccnc1,-102*
COc1cc(/C=N/O)ccc1OCc1ccc(Cl)cc1,-97*
O=C(CSc1ccc(Cl)cc1)N1CCOCC1,-69*
COc1cc(/C=C2/C(=O)N(C)C(=S)N2C)ccc1OCc1cccc(F)c1,-156*
C=CCN1C(=O)C(=O)N(Cc2nc3ccccc3s2)C1=O,-118*
Cn1c(C(=O)N/N=C/c2ccccc2)cc2ccccc21,-108*
SMILES,aSyn UTR act
COc1cc(/C=N/NC(=O)c2cc(-c3ccccc3)sc2N)cc(OC)c1OC,-70*
c1cc(-c2cccs2)nc(-c2cccs2)c1,-104*
Cc1ccc(C(=O)NCCc2cccs2)cc1,73
Cn1ccnc1SCC(=O)N1CCc2ccccc21,-69*
Cc1occc1C(=O)Nc1ccc2ccccc2c1,-128*
Cc1occc1C(=O)Nc1ccc(OCc2ccccc2)cc1,-147*
COCC1CCN(C(=O)c2ccc3oc(CCCc4ccccc4)nc3c2)C1 (centres undefined),-95*
CN(C)/C=C1\N=C(c2ccc(Cl)cc2Cl)OC1=O,-149*
COc1ccc(-c2cc(O)cc(O)c2)cc1,-143*
CS(=O)(=O)c1ccc2nc(NC(=O)c3cccc([N+](=O)[O-])c3)sc2c1,-136*
COc1ccc(C(=O)Nc2ccccc2C(=O)Nc2cccnc2)cc1,-80*
O=C1C=CCC(/C=C/c2ccccc2)O1 (centres undefined),-104*
CCOC(=O)c1ccc(NC(=O)c2ccc3c(c2)OCO3)cc1,-118*
Cc1ccc2nc(CCc3ccc(N)cc3)[nH]c2c1,-136*
CCN1C(=S)SC(=O)C1=C1C=C(C)N(Cc2ccco2)C(C)=C1,-132*
CN(C)CCN(C(=O)c1ccc(N2C(=O)CCC2=O)cc1)c1nc2cc3c(cc2s1)OCCO3,-75*
COc1cccc(C(=O)Nc2nc3ccccc3s2)c1,-108*
S=C(Nc1ccccc1)N1CCCCCCC1,-88*
O=S(=O)(C/C(=C/CO)S(=O)(=O)c1ccccc1)c1ccccc1,-71*
COc1ccccc1Nc1ncnc2c1c(C)c(C)n2CCO,-103*
O=c1oc2ccccc2cc1-c1ccc(O)cc1,-101*
O=C(Nc1ccc(Br)cc1)c1ccc(CSC2=NCCS2)cc1,-132*
COc1ccccc1OCCNC(=O)c1cc(F)c(F)cc1Cl,-76*
CCSc1nnc(NC(=O)C(C)(C)C)s1,-107*
COc1ccc(-c2cc(=O)n(-c3nc4ccccc4[nH]3)[nH]2)cc1,-68*
SMILES,aSyn UTR act
CCN(CC)c1ccc(C(=O)n2cnc3ccccc32)cc1,-128*
COc1cccc(C(=O)Nc2nc(C)cs2)c1,-142*
O=C(/C=C/c1ccco1)Oc1cc(Br)cc(/C=N/NC(=O)c2ccccc2O)c1,96
Cc1cc2nc(SCCN3CCCC3)[nH]c2cc1C,-68*
O=C(c1cc(COc2ccc(F)cc2Cl)on1)N1C[C@H]2CC[C@H]1C2,-164*
N/C(=N\OC(=O)c1ccc([N+](=O)[O-])cc1)c1cccnc1,-92*
COc1ccccc1CN1CC(C(=O)N2CCCCO2)CCC1=O (centres undefined),-77*
COc1ccc(OCC(=O)Nc2cccc(-c3nc4ccccc4o3)c2)cc1,-151*
N#C/C(=C\c1cc([N+](=O)[O-])c(N2CCOCC2)cc1N1CCOCC1)c1nc2ccccc2[nH]1,-92*
N#CC1=C(N)Oc2cc(N)ccc2C1c1cc(Br)cs1 (centres undefined),-75*
C/C=C/c1ccc(OCCn2nnc3ccccc32)c(OC)c1,-115*
CN(C)c1nc(-c2ccccn2)nnc1-c1ccccc1,79
O=C(CCl)N(c1ccccc1)C1CCCCC1,110
Cc1ccccc1NC(=O)c1cnc2ccccn2c1=O,62
CC(=O)N1N=C(c2ccccc2)CC1c1cn(C)c2ccccc12 (centres undefined),-117*
C/C(=N\NC(=O)CC(C)C)c1ccc(N2CCCCC2)cc1,-62*
COC(=O)c1sc2nc3c(cc2c1N)C(=O)CC(C)(C)C3,-69*
Cc1cccc(NS(=O)(=O)c2ccc(-c3cnc(C4CC4)o3)cc2)c1C,100
O=C(Nc1ccc2c(c1)OCCO2)c1ccc(Br)cc1,-78*
Cc1cccnc1NC(=O)Nc1ccccc1,-141*
O=c1oc2ccc(Cl)cc2cc1-c1ccccc1,-70*
CC(=O)N(C)c1nnc(-c2ccccn2)s1,-71*
Cn1cc(/C=C2\SC(=O)N(c3ccc(O)cc3)C2=O)c2ccccc21,-86*
O=C(O)c1ccc(Cl)c(S(=O)(=O)Nc2ccc(OCc3ccccc3)cc2)c1,-69*
COc1ccc(CCNC(=O)C(=O)NCc2ccccc2)cc1OC,-82*
SMILES,aSyn UTR act
CCN(Cc1ccncc1)C(=O)c1cc(COc2ccc(OC)cc2Cl)on1,-111*
CC1CC1c1ccc(/C=C(\C#N)C(=O)Nc2cccc(Cl)c2Cl)o1 (centres undefined),-111*
COCc1cc(C)nc(SCC(=O)c2ccc(O)c(O)c2)c1C#N,-80*
O=c1cc(-c2ccccc2)oc2cc(O)cc(O)c12,-171*
COc1ccc(-c2csc(Nc3ccccc3)n2)cc1,-150*
Cc1cc(C(=O)CSc2nnc(N)s2)c(C)n1Cc1cccs1,69
O=C(Nc1nc2ccc([N+](=O)[O-])cc2s1)c1ccco1,-74*
CNc1nnc(-c2cc3ccccc3oc2=O)s1,-78*
COc1ccc(-c2cnc3c(-c4ccc(F)cc4)cnn3c2N)cc1,-241*
CCCCCN1CC(O)=C(c2nc3ccccc3[nH]2)C1=N,-117*
O=C(O)c1ccccc1C(=O)Nc1ccc(Oc2cccc3ccccc23)cc1,94
O=c1c2ccccc2ncn1CCOc1ccccc1[N+](=O)[O-],-63*

# Bioassay records from PubChem.
